# Laboratory results reported in article PMC7862700, “An all-to-all approach to the identification of sequence-specific readers for epigenetic DNA modifications on cytosine”.
# Assays:
# Experiment in all cases: DAPPL (digital affinity profiling via proximity ligation, sequencing); 10 mM Tris-HCl pH 7.5, 50 mM NaCl, 1 mM DTT, 4% glycerol, room temperature, 30 min; GST-TFs on glutathione beads, 16-mer random dsDNA library, 0.1% formaldehyde crosslink after washing; high values mean tight binding
# FLI1 = biological target: T1, FLI1 (Homo sapiens, UniProt Q01543 1-452); settings: protein: recombinant; tags: N-terminal GST; dsDNA, one strand shown
# T1 sequence: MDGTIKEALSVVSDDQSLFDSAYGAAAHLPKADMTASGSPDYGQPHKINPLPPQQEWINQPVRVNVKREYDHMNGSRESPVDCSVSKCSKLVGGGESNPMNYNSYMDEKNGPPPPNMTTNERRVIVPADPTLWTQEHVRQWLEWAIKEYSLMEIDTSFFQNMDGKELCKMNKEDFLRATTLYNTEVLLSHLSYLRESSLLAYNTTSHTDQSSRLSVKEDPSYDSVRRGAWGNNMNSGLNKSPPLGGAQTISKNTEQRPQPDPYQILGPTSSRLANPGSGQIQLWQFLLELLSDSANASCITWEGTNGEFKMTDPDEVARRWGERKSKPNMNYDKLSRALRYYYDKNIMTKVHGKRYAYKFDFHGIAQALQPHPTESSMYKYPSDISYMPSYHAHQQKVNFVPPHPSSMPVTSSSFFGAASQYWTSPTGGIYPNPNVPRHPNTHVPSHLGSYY
# In short: (§1)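 Human transcription factors carrying a GST fusion were produced in yeast, bound to glutathione beads, tagged with DNA barcodes and pooled together with a tag-only sample. Each pool was held with 200 nmole of a random double-stranded 16-mer DNA library in Tris/NaCl/DTT/glycerol buffer for 30 min at room temperature, then washed, crosslinked in 0.1% formaldehyde, proximity-ligated with BsaI/T4 ligase (1 h, 37 °C), PCR-amplified and sequenced on an Illumina NextSeq500. Binding signal is the read frequency of each hexamer for a given factor divided by its frequency in the tag-only sample.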
# ELK1 = biological target: T2, ELK1 (Homo sapiens, UniProt P19419 1-428); settings: protein: recombinant; tags: N-terminal GST; dsDNA, one strand shown
# T2 sequence: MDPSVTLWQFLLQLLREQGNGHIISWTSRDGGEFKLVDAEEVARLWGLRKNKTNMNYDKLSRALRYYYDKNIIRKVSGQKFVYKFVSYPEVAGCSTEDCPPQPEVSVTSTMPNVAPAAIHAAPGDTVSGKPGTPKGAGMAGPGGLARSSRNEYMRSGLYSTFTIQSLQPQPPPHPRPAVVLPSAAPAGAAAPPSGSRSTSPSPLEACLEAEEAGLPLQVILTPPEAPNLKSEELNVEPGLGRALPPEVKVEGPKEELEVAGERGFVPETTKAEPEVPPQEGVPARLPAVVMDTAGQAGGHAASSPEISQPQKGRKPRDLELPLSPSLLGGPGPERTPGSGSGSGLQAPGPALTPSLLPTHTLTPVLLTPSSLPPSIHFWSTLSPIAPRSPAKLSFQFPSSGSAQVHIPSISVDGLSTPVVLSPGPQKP
# In short: as §1
# GABPA = biological target: T3, GABPA (Homo sapiens, UniProt Q06546 1-454); settings: protein: recombinant; tags: N-terminal GST; dsDNA, one strand shown
# T3 sequence: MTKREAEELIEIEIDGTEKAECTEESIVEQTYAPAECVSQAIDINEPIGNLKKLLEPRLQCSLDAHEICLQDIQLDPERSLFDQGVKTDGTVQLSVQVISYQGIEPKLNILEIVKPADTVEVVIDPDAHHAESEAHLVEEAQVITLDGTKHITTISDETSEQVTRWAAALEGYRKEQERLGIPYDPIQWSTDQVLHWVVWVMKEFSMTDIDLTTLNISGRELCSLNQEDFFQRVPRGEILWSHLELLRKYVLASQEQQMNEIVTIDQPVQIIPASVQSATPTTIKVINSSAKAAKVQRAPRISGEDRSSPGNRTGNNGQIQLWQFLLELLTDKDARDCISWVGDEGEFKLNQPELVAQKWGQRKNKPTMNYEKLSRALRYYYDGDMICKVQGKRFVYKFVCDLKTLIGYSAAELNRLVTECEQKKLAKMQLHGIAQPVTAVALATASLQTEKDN
# In short: as §1
# ERG = biological target: T4, ERG (Homo sapiens, UniProt P11308 1-479); settings: protein: recombinant; tags: N-terminal GST; dsDNA, one strand shown
# T4 sequence: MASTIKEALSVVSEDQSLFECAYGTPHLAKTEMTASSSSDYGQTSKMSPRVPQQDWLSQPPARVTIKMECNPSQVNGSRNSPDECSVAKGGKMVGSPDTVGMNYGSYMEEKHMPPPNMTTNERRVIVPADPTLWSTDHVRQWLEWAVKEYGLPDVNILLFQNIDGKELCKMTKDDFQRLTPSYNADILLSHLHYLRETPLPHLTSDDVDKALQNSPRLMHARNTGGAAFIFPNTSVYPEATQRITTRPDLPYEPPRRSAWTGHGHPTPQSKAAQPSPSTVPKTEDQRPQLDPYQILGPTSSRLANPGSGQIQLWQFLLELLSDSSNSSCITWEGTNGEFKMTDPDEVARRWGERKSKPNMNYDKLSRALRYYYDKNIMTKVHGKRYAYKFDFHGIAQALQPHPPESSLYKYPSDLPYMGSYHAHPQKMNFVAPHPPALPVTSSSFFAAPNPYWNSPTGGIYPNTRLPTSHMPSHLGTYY
# In short: as §1
# ELF1 = ELF1 (Homo sapiens, UniProt P32519 1-619); settings: protein: recombinant; tags: N-terminal GST; dsDNA, one strand shown
# Sequence of ELF1 (P32519 whole entry): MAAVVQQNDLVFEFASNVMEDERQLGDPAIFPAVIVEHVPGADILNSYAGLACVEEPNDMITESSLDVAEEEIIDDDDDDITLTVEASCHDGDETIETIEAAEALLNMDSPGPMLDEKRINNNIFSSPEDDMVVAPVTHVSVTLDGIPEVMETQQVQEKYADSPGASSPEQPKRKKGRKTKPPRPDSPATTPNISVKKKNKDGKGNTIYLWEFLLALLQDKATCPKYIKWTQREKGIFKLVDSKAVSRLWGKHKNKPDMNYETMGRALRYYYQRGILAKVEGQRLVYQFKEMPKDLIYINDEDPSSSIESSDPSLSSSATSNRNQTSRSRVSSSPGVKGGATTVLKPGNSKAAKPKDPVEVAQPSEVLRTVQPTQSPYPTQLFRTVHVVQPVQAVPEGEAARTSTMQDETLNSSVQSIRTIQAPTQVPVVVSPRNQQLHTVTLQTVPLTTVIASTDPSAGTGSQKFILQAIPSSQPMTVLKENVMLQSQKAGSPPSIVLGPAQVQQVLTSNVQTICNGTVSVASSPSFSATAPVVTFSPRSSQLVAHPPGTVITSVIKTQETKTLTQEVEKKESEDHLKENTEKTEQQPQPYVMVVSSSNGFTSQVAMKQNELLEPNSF
# In short: as §1
# EHF = biological target: T5, EHF (Homo sapiens, UniProt Q9NZC4 1-300); settings: protein: recombinant; tags: N-terminal GST; dsDNA, one strand shown
# T5 sequence: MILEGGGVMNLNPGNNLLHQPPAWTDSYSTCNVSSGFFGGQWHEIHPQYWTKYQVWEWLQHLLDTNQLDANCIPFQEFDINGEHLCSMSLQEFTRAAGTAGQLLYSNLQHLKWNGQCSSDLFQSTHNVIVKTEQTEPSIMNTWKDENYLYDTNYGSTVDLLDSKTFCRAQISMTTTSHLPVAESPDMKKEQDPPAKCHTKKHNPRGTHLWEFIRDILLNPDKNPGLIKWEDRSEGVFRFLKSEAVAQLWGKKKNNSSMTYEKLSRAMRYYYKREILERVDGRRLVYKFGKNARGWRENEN
# In short: as §1
# SPI1 = SPI1 (Homo sapiens, UniProt P17947 1-270); settings: protein: recombinant; tags: N-terminal GST; dsDNA, one strand shown
# In short: as §1
# SPIB = SPIB (Homo sapiens, UniProt Q01892 1-262); settings: protein: recombinant; tags: N-terminal GST; dsDNA, one strand shown
# Sequence of SPIB (Q01892 whole entry): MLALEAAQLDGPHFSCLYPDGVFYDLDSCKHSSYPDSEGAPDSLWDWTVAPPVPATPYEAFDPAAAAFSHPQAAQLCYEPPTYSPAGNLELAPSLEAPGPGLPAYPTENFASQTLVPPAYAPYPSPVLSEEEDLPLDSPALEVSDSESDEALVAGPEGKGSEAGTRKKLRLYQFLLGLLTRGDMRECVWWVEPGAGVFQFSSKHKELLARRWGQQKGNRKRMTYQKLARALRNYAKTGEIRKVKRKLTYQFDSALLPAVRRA
# In short: as §1
# ELK3 = biological target: T6, ELK3 (Homo sapiens, UniProt P41970 1-407); settings: protein: recombinant; tags: N-terminal GST; dsDNA, one strand shown
# T6 sequence: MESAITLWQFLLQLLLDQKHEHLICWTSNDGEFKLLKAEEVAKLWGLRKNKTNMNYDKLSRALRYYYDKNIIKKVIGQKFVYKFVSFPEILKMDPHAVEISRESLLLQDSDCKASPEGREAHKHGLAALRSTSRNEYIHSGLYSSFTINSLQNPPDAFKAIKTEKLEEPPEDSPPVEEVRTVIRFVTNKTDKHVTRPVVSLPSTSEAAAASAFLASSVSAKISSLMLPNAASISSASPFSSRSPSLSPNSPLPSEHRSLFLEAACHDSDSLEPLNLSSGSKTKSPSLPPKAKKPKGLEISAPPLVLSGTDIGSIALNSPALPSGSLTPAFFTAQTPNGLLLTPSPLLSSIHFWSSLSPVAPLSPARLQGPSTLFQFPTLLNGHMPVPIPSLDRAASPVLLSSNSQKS
# In short: as §1
# FEV = biological target: T7, FEV (Homo sapiens, UniProt Q99581 1-238); settings: protein: recombinant; tags: N-terminal GST; dsDNA, one strand shown
# T7 sequence: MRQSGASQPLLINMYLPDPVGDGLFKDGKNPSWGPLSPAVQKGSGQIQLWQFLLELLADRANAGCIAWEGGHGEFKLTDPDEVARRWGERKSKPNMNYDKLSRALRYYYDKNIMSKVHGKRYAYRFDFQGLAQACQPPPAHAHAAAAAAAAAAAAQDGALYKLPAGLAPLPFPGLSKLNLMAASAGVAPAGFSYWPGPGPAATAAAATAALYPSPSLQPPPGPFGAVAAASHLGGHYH
# In short: as §1
# ETV5 = ETV5 (Homo sapiens, UniProt P41161 1-510); settings: protein: recombinant; tags: N-terminal GST; dsDNA, one strand shown
# Sequence of ETV5 (P41161 whole entry): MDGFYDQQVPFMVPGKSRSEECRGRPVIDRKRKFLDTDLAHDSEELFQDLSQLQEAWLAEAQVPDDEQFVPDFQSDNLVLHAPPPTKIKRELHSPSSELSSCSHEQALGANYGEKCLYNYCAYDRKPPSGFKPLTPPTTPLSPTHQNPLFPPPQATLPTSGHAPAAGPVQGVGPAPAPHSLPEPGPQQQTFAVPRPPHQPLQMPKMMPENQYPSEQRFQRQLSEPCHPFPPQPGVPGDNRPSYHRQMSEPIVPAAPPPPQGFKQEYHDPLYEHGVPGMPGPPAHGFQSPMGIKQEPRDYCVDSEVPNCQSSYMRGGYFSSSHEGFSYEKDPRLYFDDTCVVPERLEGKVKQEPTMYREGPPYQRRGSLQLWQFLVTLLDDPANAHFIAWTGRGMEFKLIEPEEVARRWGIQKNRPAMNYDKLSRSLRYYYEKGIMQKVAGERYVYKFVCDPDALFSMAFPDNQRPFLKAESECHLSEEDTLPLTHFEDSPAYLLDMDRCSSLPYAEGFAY
# In short: as §1
# HSF1 = HSF1 (Homo sapiens, UniProt Q00613 1-529); settings: protein: recombinant; tags: N-terminal GST; chain copies: 3; dsDNA, one strand shown
# Sequence of HSF1 (Q00613 whole entry): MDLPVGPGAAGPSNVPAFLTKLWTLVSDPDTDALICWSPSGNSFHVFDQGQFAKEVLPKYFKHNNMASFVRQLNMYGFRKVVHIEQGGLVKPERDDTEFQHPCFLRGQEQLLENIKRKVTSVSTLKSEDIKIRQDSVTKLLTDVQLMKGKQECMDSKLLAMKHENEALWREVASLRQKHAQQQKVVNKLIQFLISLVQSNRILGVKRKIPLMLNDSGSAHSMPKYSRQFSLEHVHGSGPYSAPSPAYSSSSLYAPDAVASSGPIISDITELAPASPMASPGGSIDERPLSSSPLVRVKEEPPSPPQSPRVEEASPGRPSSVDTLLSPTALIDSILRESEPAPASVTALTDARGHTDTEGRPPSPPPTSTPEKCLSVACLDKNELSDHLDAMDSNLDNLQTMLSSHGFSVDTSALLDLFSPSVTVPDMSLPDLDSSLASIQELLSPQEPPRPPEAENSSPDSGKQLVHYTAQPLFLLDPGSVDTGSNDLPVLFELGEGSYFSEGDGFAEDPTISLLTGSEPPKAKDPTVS
# In short: as §1
# SPIC = biological target: T8, SPIC (Homo sapiens, UniProt Q8N5J4 1-248); settings: protein: recombinant; tags: N-terminal GST; dsDNA, one strand shown
# T8 sequence: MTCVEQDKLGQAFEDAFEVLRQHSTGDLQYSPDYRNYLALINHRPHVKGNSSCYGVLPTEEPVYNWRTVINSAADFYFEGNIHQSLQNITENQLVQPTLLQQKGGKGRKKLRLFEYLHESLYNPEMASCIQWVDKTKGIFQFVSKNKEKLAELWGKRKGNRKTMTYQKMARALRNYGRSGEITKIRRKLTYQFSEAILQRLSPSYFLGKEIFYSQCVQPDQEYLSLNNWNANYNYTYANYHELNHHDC
# In short: as §1
# ELF4 = ELF4 (Homo sapiens, UniProt Q99607 1-663); settings: protein: recombinant; tags: N-terminal GST; dsDNA, one strand shown
# Sequence of ELF4 (Q99607 whole entry): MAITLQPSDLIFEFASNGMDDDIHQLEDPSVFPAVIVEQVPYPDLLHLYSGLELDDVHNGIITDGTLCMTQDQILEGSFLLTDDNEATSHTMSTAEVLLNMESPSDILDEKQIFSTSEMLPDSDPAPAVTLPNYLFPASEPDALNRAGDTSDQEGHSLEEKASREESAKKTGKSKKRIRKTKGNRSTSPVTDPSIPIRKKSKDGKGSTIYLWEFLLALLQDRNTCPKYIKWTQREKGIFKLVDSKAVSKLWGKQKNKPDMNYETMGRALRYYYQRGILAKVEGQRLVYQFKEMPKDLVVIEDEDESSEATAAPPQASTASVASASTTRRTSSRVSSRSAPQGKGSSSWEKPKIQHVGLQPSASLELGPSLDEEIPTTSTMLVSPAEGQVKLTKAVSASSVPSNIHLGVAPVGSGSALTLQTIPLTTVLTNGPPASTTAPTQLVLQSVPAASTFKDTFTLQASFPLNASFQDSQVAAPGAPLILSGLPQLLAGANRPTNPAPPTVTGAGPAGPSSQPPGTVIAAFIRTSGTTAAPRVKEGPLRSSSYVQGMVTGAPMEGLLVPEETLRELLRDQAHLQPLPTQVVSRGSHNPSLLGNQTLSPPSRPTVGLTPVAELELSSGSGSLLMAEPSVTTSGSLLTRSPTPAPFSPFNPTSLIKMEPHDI
# In short: as §1
# ELK4 = biological target: T9, ELK4 (Homo sapiens, UniProt P28324-2 1-405); settings: protein: recombinant; tags: N-terminal GST; dsDNA, one strand shown
# T9 sequence: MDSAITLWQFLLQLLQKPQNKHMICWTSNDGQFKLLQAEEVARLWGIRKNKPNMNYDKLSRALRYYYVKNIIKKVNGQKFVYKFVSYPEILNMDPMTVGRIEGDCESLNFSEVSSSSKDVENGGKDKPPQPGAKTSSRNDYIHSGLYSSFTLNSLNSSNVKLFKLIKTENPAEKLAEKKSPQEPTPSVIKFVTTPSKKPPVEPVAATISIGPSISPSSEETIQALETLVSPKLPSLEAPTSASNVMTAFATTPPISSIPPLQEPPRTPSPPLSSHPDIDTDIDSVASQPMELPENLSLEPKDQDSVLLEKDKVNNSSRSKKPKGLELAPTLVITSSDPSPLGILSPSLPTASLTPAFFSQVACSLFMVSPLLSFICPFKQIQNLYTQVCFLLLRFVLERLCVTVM
# In short: as §1
# ETV2 = biological target: T10, ETV2 (Homo sapiens, UniProt O00321 1-342); settings: protein: recombinant; tags: N-terminal GST; dsDNA, one strand shown
# T10 sequence: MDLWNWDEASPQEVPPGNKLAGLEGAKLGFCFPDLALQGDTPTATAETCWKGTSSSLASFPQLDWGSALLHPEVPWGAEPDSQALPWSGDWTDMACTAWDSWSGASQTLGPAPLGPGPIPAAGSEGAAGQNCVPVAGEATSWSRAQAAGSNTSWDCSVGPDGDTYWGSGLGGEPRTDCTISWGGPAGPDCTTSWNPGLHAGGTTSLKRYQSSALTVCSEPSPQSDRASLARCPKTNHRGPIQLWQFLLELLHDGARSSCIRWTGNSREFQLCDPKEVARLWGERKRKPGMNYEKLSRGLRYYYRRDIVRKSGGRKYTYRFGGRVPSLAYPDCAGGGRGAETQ
# In short: as §1
# ELF3 = biological target: T11, ELF3 (Homo sapiens, UniProt P78545 1-371); settings: protein: recombinant; tags: N-terminal GST; dsDNA, one strand shown
# T11 sequence: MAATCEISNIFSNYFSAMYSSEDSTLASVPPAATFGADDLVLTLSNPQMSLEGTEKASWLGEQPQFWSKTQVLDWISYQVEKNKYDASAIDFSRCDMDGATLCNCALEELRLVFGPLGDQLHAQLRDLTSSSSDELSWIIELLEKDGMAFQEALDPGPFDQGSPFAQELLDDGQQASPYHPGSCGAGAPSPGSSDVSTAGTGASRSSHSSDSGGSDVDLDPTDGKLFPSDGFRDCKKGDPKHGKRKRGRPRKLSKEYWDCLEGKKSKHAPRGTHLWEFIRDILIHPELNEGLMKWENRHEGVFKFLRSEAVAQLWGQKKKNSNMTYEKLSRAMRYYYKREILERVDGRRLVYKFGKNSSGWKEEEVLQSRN
# In short: as §1
# CRX = CRX (Homo sapiens, UniProt O43186 1-299); settings: protein: recombinant; tags: N-terminal GST; dsDNA, one strand shown
# Sequence of CRX (O43186 whole entry): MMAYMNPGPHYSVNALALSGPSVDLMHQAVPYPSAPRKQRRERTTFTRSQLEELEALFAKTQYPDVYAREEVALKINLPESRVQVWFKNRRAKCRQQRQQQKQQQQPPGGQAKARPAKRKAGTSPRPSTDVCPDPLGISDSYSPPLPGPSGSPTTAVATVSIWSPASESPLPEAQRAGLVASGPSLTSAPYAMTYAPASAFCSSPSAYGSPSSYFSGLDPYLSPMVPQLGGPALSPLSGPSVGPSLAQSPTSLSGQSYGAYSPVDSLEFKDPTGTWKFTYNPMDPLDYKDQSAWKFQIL
# In short: as §1
# ETV1 = ETV1 (Homo sapiens, UniProt P50549 1-477); settings: protein: recombinant; tags: N-terminal GST; dsDNA, one strand shown
# Sequence of ETV1 (P50549 whole entry): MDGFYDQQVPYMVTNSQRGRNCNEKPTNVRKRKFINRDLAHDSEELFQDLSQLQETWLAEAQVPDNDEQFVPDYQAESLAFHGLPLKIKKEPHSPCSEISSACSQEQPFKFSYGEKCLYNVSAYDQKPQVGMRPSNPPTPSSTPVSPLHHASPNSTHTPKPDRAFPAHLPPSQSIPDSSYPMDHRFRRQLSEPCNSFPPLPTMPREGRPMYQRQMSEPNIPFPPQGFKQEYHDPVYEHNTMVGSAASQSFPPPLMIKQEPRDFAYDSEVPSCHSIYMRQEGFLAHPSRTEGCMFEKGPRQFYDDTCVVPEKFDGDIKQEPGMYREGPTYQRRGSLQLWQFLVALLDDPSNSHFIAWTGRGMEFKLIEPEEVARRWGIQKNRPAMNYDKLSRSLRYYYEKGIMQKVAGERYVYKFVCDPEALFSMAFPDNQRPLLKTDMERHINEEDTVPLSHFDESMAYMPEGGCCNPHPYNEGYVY
# In short: as §1
sequence,measurement,setting,value
TATTGC,binding signal,FLI1,"1.39 fold enrichment (6-mer frequency, TF over GST control)"
same,binding signal,ELK1,"1.33 fold enrichment (6-mer frequency, TF over GST control)"
same,binding signal,GABPA,"1.44 fold enrichment (6-mer frequency, TF over GST control)"
same,binding signal,ERG,"1.31 fold enrichment (6-mer frequency, TF over GST control)"
same,binding signal,ELF1,"1.41 fold enrichment (6-mer frequency, TF over GST control)"
same,binding signal,EHF,"1.3 fold enrichment (6-mer frequency, TF over GST control)"
same,binding signal,SPI1,"1.32 fold enrichment (6-mer frequency, TF over GST control)"
same,binding signal,SPIB,"1.37 fold enrichment (6-mer frequency, TF over GST control)"
same,binding signal,ELK3,"1.3 fold enrichment (6-mer frequency, TF over GST control)"
same,binding signal,FEV,"1.33 fold enrichment (6-mer frequency, TF over GST control)"
same,binding signal,ETV5,"1.34 fold enrichment (6-mer frequency, TF over GST control)"
same,binding signal,HSF1,"1.21 fold enrichment (6-mer frequency, TF over GST control)"
same,binding signal,SPIC,"1.5 fold enrichment (6-mer frequency, TF over GST control)"
same,binding signal,ELF4,"1.41 fold enrichment (6-mer frequency, TF over GST control)"
same,binding signal,ELK4,"1.29 fold enrichment (6-mer frequency, TF over GST control)"
same,binding signal,ETV2,"1.22 fold enrichment (6-mer frequency, TF over GST control)"
same,binding signal,ELF3,"1.2 fold enrichment (6-mer frequency, TF over GST control)"
same,binding signal,CRX,"1.47 fold enrichment (6-mer frequency, TF over GST control)"
same,binding signal,ETV1,"1.45 fold enrichment (6-mer frequency, TF over GST control)"
